Laboratory results: the supplement of paper PMC3334620
The full ranking holds about 33,000 sequences; the median of “E-score (-0.5 to 0.5)” is about -0.015, and the highest 2% start at about 0.3. The list comes from a sample in which the highest values are over-represented; it also holds similar and randomly drawn sequences.

target: T1, Abf1 (UniProt P14164); assay: PBM E-score (8-mer binding enrichment) (E-score (-0.5 to 0.5)); higher = stronger / more preferred TF binding; details: protein concentration: 200 nM; construct: GST-full length
T1 sequence: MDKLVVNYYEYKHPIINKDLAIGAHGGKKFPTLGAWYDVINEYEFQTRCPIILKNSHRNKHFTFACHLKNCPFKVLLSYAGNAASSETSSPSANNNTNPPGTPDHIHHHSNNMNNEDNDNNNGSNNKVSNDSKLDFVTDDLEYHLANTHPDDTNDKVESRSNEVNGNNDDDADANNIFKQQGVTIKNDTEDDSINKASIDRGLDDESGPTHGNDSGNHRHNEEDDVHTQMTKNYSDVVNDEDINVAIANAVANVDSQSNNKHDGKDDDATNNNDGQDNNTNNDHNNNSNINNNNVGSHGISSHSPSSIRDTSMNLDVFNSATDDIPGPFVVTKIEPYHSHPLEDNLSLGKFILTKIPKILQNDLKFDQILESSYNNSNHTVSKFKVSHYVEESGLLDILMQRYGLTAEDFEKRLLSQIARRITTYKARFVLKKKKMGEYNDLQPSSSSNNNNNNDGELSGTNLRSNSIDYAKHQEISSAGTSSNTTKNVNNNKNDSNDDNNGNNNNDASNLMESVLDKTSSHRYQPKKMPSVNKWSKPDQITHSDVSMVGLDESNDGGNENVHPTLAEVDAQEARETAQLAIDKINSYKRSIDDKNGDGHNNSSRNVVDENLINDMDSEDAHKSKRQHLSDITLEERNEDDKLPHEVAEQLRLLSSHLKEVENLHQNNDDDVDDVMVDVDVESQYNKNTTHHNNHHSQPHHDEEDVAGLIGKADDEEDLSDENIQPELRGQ
Summary of the method: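 GST-tagged yeast TFs (full-length or DNA-binding domain) were made by PURExpress in vitro transcription/translation and applied at about 100-200 nM to universal all-10-mer Agilent arrays. The arrays were made double-stranded by primer extension, on fresh or once-stripped slides. Bound protein was detected with fluorescent anti-GST, and scans were normalised with masliner. Each ungapped eight-base word, pooled with its reverse complement, received an E-score (modified Wilcoxon-Mann-Whitney statistic) from the Universal PBM Analysis Suite.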

**Q.** With AATTCGTG as the sequence, how does the “PBM E-score” value read?
**A.** The value was 0.224.

**Q.** With AAGTGACG as the sequence, how does the “PBM E-score” value read?
**A.** The value was 0.352.

**Q.** For GCCTCCAA, which “PBM E-score” value is on record?
**A.** Its value is -0.121.

**Q.** For GGTTAACA, which “PBM E-score” value is on record?
**A.** Its value is -0.138.

**Q.** How did the “PBM E-score” value turn out when GACGGCTA was run?
**A.** The value was 0.0813.

**Q.** For AATAACGG, which “PBM E-score” value is on record?
**A.** The value was 0.126.

**Q.** For CACGTCAG, which “PBM E-score” value is on record?
**A.** The value was 0.0977.

**Q.** ACATCTGA was tested. Which “PBM E-score” value did it give?
**A.** Its value is -0.0545.

**Q.** For CGACATCA, which “PBM E-score” value is on record?
**A.** Its value is 0.315.

**Q.** With CAATGCGG as the sequence, how does the “PBM E-score” value read?
**A.** Its value is -0.281.

**Q.** GTAGATCA was tested. Which “PBM E-score” value did it give?
**A.** The value was 0.319.

**Q.** With GTTCTTCA as the sequence, how does the “PBM E-score” value read?
**A.** The value was 0.117.

**Q.** Which “PBM E-score” value does the source give for ATCACTGA here?
**A.** Its value is 0.205.

**Q.** How did the “PBM E-score” value turn out when AAATACGG was run?
**A.** Its value is 0.314.

**Q.** AGGTCACT was tested. Which “PBM E-score” value did it give?
**A.** The value was 0.304.

**Q.** With CTGTCGCC as the sequence, how does the “PBM E-score” value read?
**A.** Its value is -0.202.

**Q.** For AGTATATC, which “PBM E-score” value is on record?
**A.** The value was 0.0567.

**Q.** With AAGACAAA as the sequence, how does the “PBM E-score” value read?
**A.** The value was 0.127.

**Q.** With ATTCTGTA as the sequence, how does the “PBM E-score” value read?
**A.** The value was 0.14.

**Q.** How did the “PBM E-score” value turn out when GAGGAACA was run?
**A.** The value was -0.095.

**Q.** CCGTACGC was tested. Which “PBM E-score” value did it give?
**A.** Its value is 0.241.

**Q.** Which “PBM E-score” value does the source give for CGTCGTCC here?
**A.** The value was 0.307.

**Q.** How did the “PBM E-score” value turn out when CTCGTGCA was run?
**A.** The value was 0.124.

**Q.** With CGTGCACG as the sequence, how does the “PBM E-score” value read?
**A.** Its value is 0.419.

**Q.** For CCGACATC, which “PBM E-score” value is on record?
**A.** The value was 0.218.

**Q.** GAGATATA was tested. Which “PBM E-score” value did it give?
**A.** Its value is 0.147.

**Q.** GGCGTACA was tested. Which “PBM E-score” value did it give?
**A.** The value was 0.0819.

**Q.** With ACCTCTGG as the sequence, how does the “PBM E-score” value read?
**A.** The value was -0.129.

**Q.** With CACATCAC as the sequence, how does the “PBM E-score” value read?
**A.** The value was 0.244.

**Q.** ATTAGTGC was tested. Which “PBM E-score” value did it give?
**A.** The value was 0.148.

**Q.** With AGTCATCA as the sequence, how does the “PBM E-score” value read?
**A.** The value was 0.135.

**Q.** Which “PBM E-score” value does the source give for ACCTTGGG here?
**A.** Its value is -0.0211.

**Q.** For AGTGACTA, which “PBM E-score” value is on record?
**A.** Its value is 0.324.

**Q.** ATACCGGC was tested. Which “PBM E-score” value did it give?
**A.** Its value is 0.0536.

**Q.** How did the “PBM E-score” value turn out when GACTGAAA was run?
**A.** The value was -0.037.

**Q.** How did the “PBM E-score” value turn out when GGGTGAAA was run?
**A.** Its value is 0.0485.

**Q.** Which “PBM E-score” value does the source give for CGATATTA here?
**A.** The value was 0.326.

**Q.** Which “PBM E-score” value does the source give for AGATCACC here?
**A.** The value was 0.311.

**Q.** With AGATTTAG as the sequence, how does the “PBM E-score” value read?
**A.** The value was 0.0517.

**Q.** Which “PBM E-score” value does the source give for AAGCGGGC here?
**A.** Its value is -0.381.

**Q.** How did the “PBM E-score” value turn out when GGTCGTGA was run?
**A.** The value was 0.195.

**Q.** How did the “PBM E-score” value turn out when AAGCCACG was run?
**A.** Its value is 0.124.

**Q.** CCTACGCC was tested. Which “PBM E-score” value did it give?
**A.** The value was -0.0667.

**Q.** How did the “PBM E-score” value turn out when AAGATGAT was run?
**A.** Its value is 0.304.

**Q.** AACACTGA was tested. Which “PBM E-score” value did it give?
**A.** Its value is -0.142.

**Q.** With CACGACGA as the sequence, how does the “PBM E-score” value read?
**A.** The value was 0.263.

**Q.** Which “PBM E-score” value does the source give for CGACGAAG here?
**A.** Its value is 0.357.

**Q.** ATGATACC was tested. Which “PBM E-score” value did it give?
**A.** The value was 0.291.

**Q.** How did the “PBM E-score” value turn out when CACGAACG was run?
**A.** The value was 0.372.

**Q.** How did the “PBM E-score” value turn out when GACGTAGA was run?
**A.** The value was 0.0745.

**Q.** ATTACGGA was tested. Which “PBM E-score” value did it give?
**A.** The value was 0.303.

**Q.** With GCTTTATA as the sequence, how does the “PBM E-score” value read?
**A.** Its value is -0.0302.

**Q.** CGACGGCG was tested. Which “PBM E-score” value did it give?
**A.** The value was 0.171.

**Q.** How did the “PBM E-score” value turn out when GGTGATCA was run?
**A.** The value was 0.305.

**Q.** AGAGTGAA was tested. Which “PBM E-score” value did it give?
**A.** The value was -0.0316.

**Q.** How did the “PBM E-score” value turn out when CCGTCTAA was run?
**A.** Its value is 0.266.

**Q.** For GAATGTCA, which “PBM E-score” value is on record?
**A.** The value was 0.278.

**Q.** Which “PBM E-score” value does the source give for ACATTGAG here?
**A.** The value was -0.169.

**Q.** ATTTAAAT was tested. Which “PBM E-score” value did it give?
**A.** The value was 0.189.

**Q.** TCGTGAAA was tested. Which “PBM E-score” value did it give?
**A.** The value was 0.205.

**Q.** With CGAGGATC as the sequence, how does the “PBM E-score” value read?
**A.** Its value is 0.101.

**Q.** How did the “PBM E-score” value turn out when AAATCTAG was run?
**A.** The value was 0.045.

**Q.** How did the “PBM E-score” value turn out when AAAGAGTG was run?
**A.** The value was -0.101.

**Q.** Which “PBM E-score” value does the source give for ATGATACG here?
**A.** The value was 0.305.

**Q.** With ATGTCACG as the sequence, how does the “PBM E-score” value read?
**A.** The value was 0.437.

**Q.** CCGGAAGA was tested. Which “PBM E-score” value did it give?
**A.** Its value is 0.0618.

**Q.** With ATCGGTCC as the sequence, how does the “PBM E-score” value read?
**A.** The value was -0.295.

**Q.** Which “PBM E-score” value does the source give for ACTCTGAT here?
**A.** The value was 0.043.

**Q.** Which “PBM E-score” value does the source give for ATCACCAC here?
**A.** Its value is 0.356.

**Q.** For CGTCATAG, which “PBM E-score” value is on record?
**A.** The value was 0.143.

**Q.** With GCACGAGA as the sequence, how does the “PBM E-score” value read?
**A.** The value was 0.178.

**Q.** How did the “PBM E-score” value turn out when GGTGTACA was run?
**A.** Its value is -0.178.

**Q.** Which “PBM E-score” value does the source give for AAGTGCCA here?
**A.** Its value is -0.105.

**Q.** Which “PBM E-score” value does the source give for AGGATTGG here?
**A.** The value was -0.0614.

**Q.** Which “PBM E-score” value does the source give for CGTATTTA here?
**A.** The value was 0.335.

**Q.** With ATATCACA as the sequence, how does the “PBM E-score” value read?
**A.** Its value is 0.282.

**Q.** For CGGCAGGC, which “PBM E-score” value is on record?
**A.** The value was -0.0216.

**Q.** How did the “PBM E-score” value turn out when AACGACAG was run?
**A.** The value was 0.196.

**Q.** With ATTTAGCA as the sequence, how does the “PBM E-score” value read?
**A.** The value was 0.193.

**Q.** For GAAAACTA, which “PBM E-score” value is on record?
**A.** Its value is -0.0964.

**Q.** How did the “PBM E-score” value turn out when ATCCCCGC was run?
**A.** Its value is -0.211.

**Q.** With TCCGTACA as the sequence, how does the “PBM E-score” value read?
**A.** The value was 0.368.

**Q.** Which “PBM E-score” value does the source give for CTGGGCAA here?
**A.** The value was -0.172.

**Q.** For ATGACATC, which “PBM E-score” value is on record?
**A.** The value was 0.308.

**Q.** Which “PBM E-score” value does the source give for TATGCACA here?
**A.** The value was 0.018.

**Q.** With GTTACGAA as the sequence, how does the “PBM E-score” value read?
**A.** The value was 0.208.
